# Where a name gives a salt, the structure may show the parent alone.
# System: Saccharomyces cerevisiae BY4741 SeMeCo community
# Experiment: z-score of subpopulation abundance vs DMSO median, subpopulation auxotrophic for U; higher = larger share of this subpopulation than in DMSO controls
# Settings: 10 µM; 24 h; SM minimal medium; subpopulation (auxotrophy): U
# Description: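 Fluorescent four-plasmid SeMeCo (self-establishing metabolically cooperating S. cerevisiae BY4741 community; plasmids pH-mRuby2, pL-mWasabi, pU-eCFP, pM-TagRFP657) was grown 24 h in minimal SM medium with each Selleck FDA-approved drug at 10 µM in 384-well plates. Cells were fixed and imaged by high-content confocal microscopy. For each auxotrophic subpopulation (and the prototroph), a z-score gives the deviation from the DMSO vehicle-control population median.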
row,Compound,z-score of subpopulation abundance
1,CCN(C)C(=O)Oc1cccc([C@H](C)N(C)C)c1 [Rivastigmine Tartrate],-0.19
2,CC[C@H]1[C@@H]2C[C@H]3[C@@H]4N(C)c5ccccc5[C@]45C[C@@H]([C@@H]2[C@H]5O)N3[C@@H]1O [Ajmaline],0.29
3,COc1ccc(C=O)cc1 [p-Anisaldehyde],-0.66
4,N#Cc1nn(-c2c(Cl)cc(C(F)(F)F)cc2Cl)c(N)c1[S+]([O-])C(F)(F)F (centres undefined) [Fipronil],-0.36
5,CN(C)[C@@H]1C(=O)C(C(N)=O)=C(O)[C@@]2(O)C(=O)C3=C(O)c4c(O)cccc4[C@@](C)(O)[C@H]3[C@H](O)[C@@H]12 [Oxytetracycline Dihydrate],0.11
6,CN1[C@@H]2C[C@@H](OC(=O)[C@H](CO)c3ccccc3)C[C@H]1[C@@H]1O[C@@H]12 [Scopolamine HBr trihydrate],0.18
7,COc1ccc2[nH]cc(CCN)c2c1 [5-Methoxytryptamine],1.12
8,CN[C@@H]1[C@@H](O)[C@@H](O[C@@H]2[C@@H](O)[C@H](O[C@H]3O[C@H]([C@@H](C)O)[C@@H](O)[C@H](O)[C@H]3N)[C@@H](N)C[C@H]2N)OC[C@]1(C)O [Geneticin (G418 Sulfate)],-0.18
9,CCCN1C[C@H](CSC)C[C@@H]2c3cccc4[nH]cc(c34)C[C@H]21 [Pergolide Mesylate],-0.62
10,CC[N+](C)(CC)CCOC(=O)C(O)(c1ccccc1)c1ccccc1 [Methylbenactyzine Bromide],-0.09
11,CN(C)[C@@H]1C(=O)C(C(N)=O)=C(O)[C@@]2(O)C(=O)C3=C(O)c4c(O)ccc(Cl)c4[C@@](C)(O)[C@H]3C[C@@H]12 [Chlortetracycline HCl],0.25
12,CN1C(=O)COc2c(C(=O)NC3CN4CCC3CC4)cc(Cl)cc21 (centres undefined) [Azasetron HCl],0.36
13,O=c1[nH]c2ccccc2n1CCCN1CCC(n2c(=O)[nH]c3cc(Cl)ccc32)CC1 [Domperidone],0.4
14,CN1[C@@H]2CC[C@H]1C[C@@H](OC(=O)[C@H](CO)c1ccccc1)C2 [Hyoscyamine],0.23
15,C#C[C@]1(O)C=C[C@H]2[C@@H]3CCC4=CC(=O)CC[C@@H]4[C@H]3CC[C@@]21CC [Gestodene],-0.99
16,CC(=O)OCC1=C(C(=O)O)N2C(=O)C(N)C2SC1 (centres undefined) [7-Aminocephalosporanic acid],0.52
17,C[CH2][Hg][S]c1ccccc1C(=O)[O-].[Na+] [Thimerosal],-3.69

row,Compound,z-score of subpopulation abundance
1,CC[C@@]1(O)C(=O)OCc2c1cc1n(c2=O)Cc2cc3ccccc3nc2-1 [Camptothecin],-0.45
2,Cc1cc(O)ccc1Cl [Chlorocresol],-0.59
3,COc1ccc(C(CN(C)C)C2(O)CCCCC2)cc1 (centres undefined) [Venlafaxine],0.93
4,CN1c2ccccc2C(NCCCCCCC(=O)O)c2ccc(Cl)cc2S1(=O)=O (centres undefined) [Tianeptine sodium],-0.4
5,CN[C@@H]1[C@@H](O)[C@@H](O[C@@H]2[C@@H](O)[C@H](O[C@H]3O[C@H](CN)CC[C@H]3N)[C@@H](N)C[C@H]2N)OC[C@]1(C)O.CN[C@@H]1[C@@H](O)[C@@H](O[C@@H]2[C@@H](O)[C@H](O[C@H]3O[C@H]([C@@H](C)N)CC[C@H]3N)[C@@H](N)C[C@H]2N)OC[C@]1(C)O.CN[C@@H]1[C@@H](O)[C@@H](O[C@@H]2[C@@H](O)[C@H](O[C@H]3O[C@H]([C@@H](C)NC)CC[C@H]3N)[C@@H](N)C[C@H]2N)OC[C@]1(C)O [Gentamicin Sulfate],0.09
6,Cn1cc(C2=C(c3cn(C4CCN(Cc5ccccn5)CC4)c4ccccc34)C(=O)NC2=O)c2ccccc21,1.48
7,C[N+]12CCC(CC1)C(OC(=O)C(O)(c1ccccc1)c1ccccc1)C2 (centres undefined) [Clidinium Bromide],0.71
8,COc1cc2c(cc1OC)C1CC(=O)C(CC(C)C)CN1CC2 (centres undefined) [Tetrabenazine (Xenazine)],-1.18
9,"NCC(O)c1ccc(O)cc1 (racemic) [(+,-)-Octopamine HCl]",0.08
10,N[C@@H]1C[C@H]1c1ccccc1 [Tranylcypromine (2-PCPA) HCl],-0.01
11,O=[N+]([O-])C(Br)(CO)CO [Bronopol],1.02
12,Oc1cccc2cccnc12 [8-Hydroxyquinoline],-0.25
13,C[N+](C)(C)CCCCCCCCCC[N+](C)(C)C [Decamethonium Bromide],0.01
14,O=C(O[C@H]1C[N+]2(CCCOc3ccccc3)CCC1CC2)C(O)(c1cccs1)c1cccs1 [Aclidinium Bromide],0.94
15,CN(C)[C@@H]1C(=O)C(C(N)=O)=C(O)[C@@]2(O)C(=O)C3=C(O)c4c(O)cccc4[C@@](C)(O)[C@H]3C[C@@H]12 [Tetracycline HCl],0.13
16,CNC1CC(N)C(O)C(OC2OC(CO)C(O)C3OC4(OC(C(N)CO)C(O)C(O)C4O)OC23)C1O (centres undefined) [Hygromycin B],0.58
17,C=CN1CCCC1=O.II [Povidone iodine],0.2
